# This is part of a sample that, as a whole, favours compounds with a hit. Of some 79,000 tested, about 15% had one in any assay. A number with no mark means an inactive call. Active and inactive are the calls of the source. Cut-off read from the data, not from the text of the source: active = growth inhibition above about 70%; inactive = the rest.
# Test: NCI Yeast Anticancer Drug Screen. Data for the CLN2oe strain (AID 163);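 note: 0% = growth of vehicle-only control cultures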
# Conditions: S. cerevisiae CLN2oe strain, stronger effect = higher value
# Method: Growth inhibition of yeast strains with defined genetic alterations is measured as a screen for potential anti-cancer activity. Selected strains with alterations in DNA damage repair or cell cycle control were exposed to compounds and growth inhibition was measured relative to vehicle treated controls. The strain used in this assay is CLN2oe
Structure (SMILES),growth inhibition (at 1.2 µM) [%],growth inhibition (at 3.7 µM) [%],growth inhibition (at 11.0 µM),growth inhibition (at 33.0 µM),growth inhibition (at 100.0 µM)
CCC(C)NC1=NCC(C)S1 (stereo not given),-5,1,-9%,0%,-8%
CN(C)c1ccc(C2CC(C)(O)Oc3cc4c(cc32)OCO4)cc1 (stereo not given),-5,-16,4%,-3%,16%
CCCCCCCCCCCCNC(C)=O,-1,-1,0%,-4%,-2%
CC[n+]1oc(C(=O)c2ccc(Cl)cc2)c(-c2ccccc2)c1-c1ccccc1.[Cl][Fe]([Cl])([Cl])[Cl],0,2,7%,23%,56%
O=c1ccc2ccccc2c2ccccc12,20,25,87% (active),100% (active),100% (active)
Cc1cccc(C(C)(C)C)c1NC(=O)C(C#N)C1=C(Cl)C(=O)c2ccccc2C1=O (stereo not given),4,30,58%,98% (active),98% (active)
Cc1cc2cc3cc(C)c(N)cc3nc2cc1N,-1,8,17%,46%,83% (active)
CCC1(OC(=O)CN2CCN(CCO)CC2)C(=O)OCc2c1cc1n(c2=O)Cc2cc3ccccc3nc2-1 (stereo not given),3,5,2%,-23%,-3%

# Reference: PubChem BioAssay (NCI)
